# Where “and” joins values, the source holds several entries; their conditions need not be identical. Identical values can stand only once. The panel holds about 83,000 compounds, 20% with a hit somewhere; the sample as a whole holds those more often.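 48-hour exposure, single concentration, 96-well plates; percent growth endpoint where 0 means no net growth. Active: below 10.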 Values without a mark were called inactive. Calls of active or inactive are those of the source.
# Test system: MDA-MB-468 breast
# Test: NCI-60 one-dose screen, 48 h (100 = growth as untreated, 0 = no growth, -100 = all killed)
# Settings: 10 µM unless noted
row,SMILES,growth
1,Cc1cc(C(=O)c2ccccc2)cc(C)c1O,111%
2,CCN(CC)CCCNc1cccc2c(SCc3ccccc3)ccnc12,88.3%
3,COc1ccc2nccc(/C=C/c3ccnc4ccc(OC)cc34)c2c1,110%
4,CN1CCN(CC(=O)Nc2nc3c(s2)Nc2cc(Cl)c(Cl)cc2NC3=O)CC1,114%
5,O=C(N/N=C1\c2ccccc2-c2cccc(C(=O)O)c21)c1ccc(O)cc1,90.8%
6,COc1cc2ncnc3c2cc1OCCCCCN(C)Cc1ccc(Br)cc1N3,-26.6% (active)
7,CCC1OC(OC)C=CC1=O (stereo not given),100%
8,COc1ccc(/C(=N\N)C(=O)c2ccccc2)cc1 (tested in a mixture with another compound),89%
9,CSc1nc(NCCCNc2ccnc3cc(Cl)ccc23)cc(-c2ccccc2)n1,11.3%
10,O=C(c1ccccc1)N(CCc1ccc(Cl)cc1)C(=S)N(C(=O)c1ccccc1)c1ccccc1,36%
11,O=c1[nH]c(=S)[nH]n1C(=S)n1[nH]c(=S)[nH]c1=O,92.5%
12,COc1ccc(C(=O)c2cc(OC)c(C)c(OC)c2)cc1OC(=O)CCl,38.3%
13,COc1ccc(S(=O)(=O)NCCNc2nccc(-c3c(-c4cccc(N)c4)nc4sccn34)n2)cc1,88.5%
14,O=C(O)c1ccc(Br)nc1,88.6%
15,O=c1cc(CSc2nnc(-c3ccccc3)n2-c2ccc(F)cc2)c2ccc3ccccc3c2o1,93.2%
16,CN1CCN(c2ccc3nc(-c4c(N)c5c(F)cccc5[nH]c4=O)[nH]c3c2)CC1,108% and 102%
17,CCCN(CCC)CC(O)COc1ccccc1C(=O)Nc1ccccc1 (stereo not given),85.9%
18,CSc1nc(N)c(NS(=O)(=O)c2ccc(C(C)=O)cc2)c(=O)[nH]1,97%
19,COc1ccc(C2=NN(C(C)=O)C(c3c(C)nn(-c4ccccc4)c3N3CCOCC3)C2)cc1 (stereo not given),92.6%
20,CCCCCSc1ccc2nc(NC(=O)OCC)sc2c1,-10.5% (active)

row,SMILES,growth
1,COc1cc(C2CC(c3cccc(Br)c3)=NN2C(C)=O)cc(OC)c1OC (stereo not given),24.1%
2,COc1cc(CCc2cc(NC(=O)c3ccc(N4C[C@@H](C)N[C@@H](C)C4)cc3)n[nH]2)cc(OC)c1,71.3%
3,COc1ccc(C2C(C#N)=C(N)Oc3c2sc2c(Br)cccc32)cc1 (stereo not given),3.82% (active)
4,CC(O)C(F)(F)C(F)(F)C(F)(F)F (stereo not given),96.4%
5,COc1cc2c(cc1OC)-c1ccc3cc4c(cc3c1N(CCN(C)C)C2)OCO4,-30.4% (active)
6,CCN(CC)CCCC(C)Nc1ccnc2c(OC)cccc12 (stereo not given),117%
7,CCN1CCN(c2cc(C(=O)Nc3nc(-c4cc(OC)c(OC)c(OC)c4)cs3)cc(C(F)(F)F)c2)CC1,84.8%
8,CNC(=O)c1ccccc1Sc1ccc2c(/C=C/c3ccccn3)n[nH]c2c1,28%
9,COc1cc(C2CC(c3ccccc3)=NN2C=O)ccc1Oc1ccnc2cc(Cl)ccc12 (stereo not given),16.5%
10,O=C(Nc1ccc(Oc2cccc(Cl)c2)c(Cl)c1)c1cnccn1,0.426% (active)
11,Fc1cc2c(cc1Cl)N(c1ncnc3ccc(-c4cnc5[nH]ncc5c4)cc13)CC2,49.5%
12,O=C1/C=C/[C@@H](O)[C@@H]2C[C@@H](O)C[C@H]2/C=C/CCC[C@H](CCc2cccc3ccccc23)O1,-32.4% (active)
13,COc1ccc(C2=NN(C(C)=O)C(c3cccc(Nc4ccnc5cc(Cl)ccc45)c3)C2)cc1 (stereo not given),38.9%
14,C/C=C/C/C=C/[C@H](C)C[C@H](O)[C@@H]1C[C@@H]2O[C@H]2/C=C/[C@@H]2OC(C)(C)O[C@H]2/C=C/C[C@H](C)CC(=O)O1,59.8%
15,S=P(N1CC1)(N1CC1)N1CC1,106% and 67.8%
16,O=C(C(=O)N1CCCCC1)c1ccc(OC2OC(CO)C(O)C(O)C2O)cc1 (stereo not given),100%
17,COc1ccc2c(c1)C(=O)c1c-2c(OCCCN(C)C)nc2cc(Br)ccc12,67.5%
18,COc1ccc(-c2nc(NN)c3c(C)nn(-c4ccc(F)cc4)c3n2)cc1,25.8%
19,CCCC(=O)N1CCCCC1CC (stereo not given),102%
20,CN1CCN(C(=O)[C@]23CCC(C)(C)C[C@H]2C2=CC[C@@H]4[C@@]5(C)C/C(=C/c6cccnc6)C(=O)C(C)(C)[C@@H]5CC[C@@]4(C)[C@]2(C)CC3)CC1,34.3%
